Assay outcomes deposited in PubChem by National Center for Advancing Translational Sciences (NCATS).
EPAC1 antagonist: blocks human EPAC1 exchange factor. EPAC1 GEF assay, Rap1b-BODIPY-GDP exchange fluorescence. O95398. AID 720709. 360,000 compounds, 0.14% hits. Potency, µM (titrated, usually from 115 µM), actives largely listed as inhibitors; note: nearly all actives have a fitted effect of over 50% in size
EPAC2 agonist: agonists of human EPAC2 (RAPGEF4); AID 720711; 360,000 compounds, 0.079% hits; Potency, µM (series often up to 154 µM), actives largely listed as activators; EPAC2 activation, biochemical qHTS; response scale: 100% = 6.5 mM cAMP response; note: nearly all actives have a fitted effect of over 50% in size
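Compounds were titrated in qHTS against a Rap1B-BODIPY-GDP (250 nM) complex with EPAC2 (100 nM) and GDP (50 uM). BODIPY-GDP release tracked at 480/540 nm over 30 min at room temperature, normalized to 6.5 mM cAMP.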
EPAC2 antag: antagonists of human EPAC2; AID 720708; Q8WZA2; 360,000 compounds, 0.18% hits; EPAC2 GEF exchange of Rap1B-BODIPY-GDP, fluorescence; Potency, µM (doses to about 114 µM), hits mostly inhibitors; note: nearly all actives have a fitted effect of over 45% in size
EPAC1 ag: agonists of human EPAC1 | O95398 | EPAC1 agonist qHTS, biochemical assay; response scale: 100% = response to 6.5 mM cAMP | Potency, µM (titrated, usually from 154 µM), usual class: activators | 360,000 compounds, 0.073% hits | AID 720707; note: nearly all actives have a fitted effect of over 60% in size
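EPAC1 100 nM, Rap1B–BODIPY-GDP 250 nM, unlabeled GDP 50 uM; compound titration; 5 min RT; kinetic read ex480/em540 at 5-min intervals ×30 min; data normalized to 6.5 mM cAMP agonist control.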
USP1-UAF1 inh: USP1/UAF1 (human) deubiquitinase inhibition; O94782; recombinant USP1/UAF1, Ub-Rhodamine cleavage fluorescence; Potency, µM (series often up to 57.1 µM), usual class: inhibitors; 390,000 compounds, 0.23% hits; note: nearly all actives have a fitted effect of over 60% in size
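In this screen, compounds sit with the deubiquitinase complex (1nM) for 15 min at room temperature before Ub-Rho is added at 150nM final. Fluorescence rise is then followed for 6 reads every 60 seconds.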
Numbers stand for hits; - = inactive; ? = inconclusive; . = not tested or not shown. An excerpt weighted towards active compounds, which were near 0.49% of everything screened. Calls come from the whole dose curve; as a rule, active = well fitted curve in the direction sought with a large enough effect; inconclusive = small, poorly fitted or top-dose-only effect, or another doubt; inactive = no such curve, though single readings can be large; an effect the other way counts as inactive or inconclusive.

SMILES	EPAC1 antagonist	EPAC2 agonist	EPAC2 antag	EPAC1 ag	USP1-UAF1 inh
CCOP(=S)(OCC)Oc1cc(C)nc(C(C)C)n1	-	-	22µM	-	-
CCCCn1c(N)c(C(=O)OCCOC)c2nc3ccccc3nc21	-	-	-	-	-
ClCCN(CCCl)c1ccc(C=Cc2ccncn2)cc1	-	-	-	-	25µM
CC(C)C[C@H]1C(=O)N2CCCC2[C@]2(O)O[C@](NC(=O)[C@@H]3C=C4c5cccc6[nH]cc(c56)CC4N(C)C3)(C(C)C)C(=O)N12 (stereo partly specified)	-	-	-	-	12.6µM
CCS(=O)(=O)N1CCN(C2CCC(C)CC2)CC1 (stereo unspecified)	-	-	-	-	?
O=C1NC(=O)N(c2cccc(Cl)c2)C(=O)/C1=C\c1ccc(Sc2nc3ccccc3[nH]2)o1	45µM	-	-	-	-
CCCCn1c(NS(=O)(=O)c2ccc(C)cc2)c(C(=O)OCC)c2nc3ccccc3nc21	?	-	-	112µM	?
Cc1ccccc1CN1C(=O)C(C)N=C(c2ccccc2)c2ccccc21 (stereo unspecified)	.	.	.	.	-
COc1ccc(-n2c(O)c(/C=C/C=Nc3ccccc3)c(=O)[nH]c2=O)cc1	-	?	-	100µM	32µM
CC(C)N1C(=O)/C(=C/C=C/c2ccco2)C(=O)N(Cc2ccco2)C1=O	?	-	-	-	-
CCn1nc(-c2cccs2)nc2c(=O)n(C)c(=O)nc1-2	?	-	?	-	0.22µM
CN1C(=O)/C(=C/c2cccn2-c2ccc3ccccc3c2)C(=O)NC1=S	32µM	-	-	-	-
O=[N+]([O-])c1cccc(NP(=O)(Oc2ccccc2)Oc2ccccc2)c1	-	-	25.1µM	-	-
CC(C)CCOP(=O)(c1ccc(N(C)C)cc1)C(O)c1c(Cl)cccc1Cl (stereo unspecified)	?	-	?	-	-
CC(C)CC[C@@H](O)[C@](C)(O)C1CC[C@@]2(O)C3=CC(=O)[C@@H]4C[C@@H](O)[C@@H](O)C[C@]4(C)C3CC[C@]12C (stereo partly specified)	-	-	-	-	-
C[N+](C)(C)CCCCCCCCCC[N+](C)(C)C	-	-	-	-	?
O=C1NCCOC(=O)[C@H](Cc2ccc(F)cc2)CC/C=C/C[C@@H]1CC(=O)N(CCO)Cc1ccccc1	-	-	-	-	-
CCCCn1c(N)c(C(=O)OCC2CCCO2)c2nc3ccccc3nc21 (stereo unspecified)	-	-	-	-	-
O=C1NC(=S)NC(=O)C1=Cc1ccc2c(c1)CCN2CCCCl	-	-	-	-	-
O=C1NCCOC(=O)[C@@H](Cc2ccc(F)cc2)CC/C=C/C[C@H]1CC(=O)N(CCO)Cc1ccccc1	-	-	-	-	-
CCOc1ccccc1-n1c(O)c(C=Nc2ccc(N(CC)CC)cc2)c(=O)[nH]c1=O	-	100µM	-	70.8µM	?
COc1ccc(N2C(=O)NC(=O)/C(=C/c3ccc([N+](=O)[O-])s3)C2=O)cc1	?	-	-	-	22µM
O=c1[nH]c(=O)n(-c2ccccc2)c(O)c1/C=C/C=Nc1ccccc1	-	-	-	?	?
O=c1nc(/C=C/c2ccc(Cl)cc2Cl)cc(C(F)(F)F)[nH]1	?	-	56µM	-	?
N#CC(C#N)=Cc1ccc(N2CCOCC2)cc1	-	-	-	-	-
SMILES	EPAC1 antagonist	EPAC2 agonist	EPAC2 antag	EPAC1 ag	USP1-UAF1 inh
Cc1[nH]n(-c2ccccc2)c(=O)c1C(c1cccc([N+](=O)[O-])c1O)c1c(C)[nH]n(-c2ccccc2)c1=O	56.2µM	-	-	-	-
Cc1ccc(C(O)P(=O)(OCCC(C)C)c2ccc(N(C)C)cc2)cc1 (stereo unspecified)	-	-	?	-	-
CCn1nc(/C=C/c2ccccc2)nc2c(=O)n(C)c(=O)nc1-2	?	-	?	-	1.1µM
CC(C)[C@H]1C(=O)N2CCC[C@H]2[C@]2(O)O[C@](NC(=O)[C@@H]3C=C4c5cccc6[nH]cc(c56)C[C@H]4N(C)C3)(C(C)C)C(=O)N12	?	-	-	-	22.4µM
CCCCNC(=O)c1c(N)n(Cc2ccc3c(c2)OCO3)c2nc3ccccc3nc12	-	-	-	-	28.2µM
COc1ccc(C/C(=N\OC(C)=O)c2ccc(OC)cc2)cc1	-	-	?	-	-
Cc1cccc(NP(=O)(Oc2ccccc2F)Oc2ccccc2F)c1	-	-	?	-	-
O=P(Nc1cccc(F)c1)(Oc1ccccc1F)Oc1ccccc1F	?	-	35µM	-	-
CCOC(=O)[C@]1(C#N)[C@@H]2C=CC(C(N)=O)=CN2[C@@H](C(N)=O)[C@@H]1c1ccc(F)cc1	-	-	-	-	?
O=S1(=O)N(Cc2ccccc2)CCCN1Cc1ccc(F)cc1Cl	.	.	.	.	-
CCOC(=O)c1c(/N=C/C2C(=O)NC(=O)NC2=O)sc2c1CCC2	-	-	-	-	-
CCCOP(=O)(c1ccc(N(C)C)cc1)C(O)c1ccc(Cl)cc1Cl (stereo unspecified)	-	-	?	-	-
CCCCn1c(NC(=O)c2ccco2)c(C(=O)OCC)c2nc3ccccc3nc21	?	-	-	-	25µM
Oc1ccc(Cl)cc1Cc1cc(Cl)ccc1O	-	-	79µM	-	-
CCOc1cc(-c2c(C#N)c(=O)[nH]c3c2c(C)nn3-c2ccc(F)cc2)ccc1O	?	-	-	-	-
COC(=O)c1nc(-c2ccc3c(n2)C(=O)C(N)=C(OC)C3=O)c(N)c(-c2ccc(OC)c(OC)c2O)c1C	-	-	-	-	7.1µM
Cc1cc(C)cc(N2C(=O)/C(=C\c3ccc(N4CCN(C)CC4)o3)C(=O)NC2=S)c1	-	-	-	?	32µM
C[C@H]1COC(=O)[C@@H](Cc2ccc(F)cc2)CC/C=C/C[C@@H](CC(=O)N(CCO)Cc2ccccc2)C(=O)N1	-	-	-	-	-
CC(C)OCCCNC(=O)c1c(N)n(CC2CCCO2)c2nc3ccccc3nc12 (stereo unspecified)	?	-	?	-	28.2µM
COC(=O)C1C2c3ccccc3C(c3ccccc32)C1(C)C(=O)OC (stereo unspecified)	-	-	32µM	-	-
COc1ccc(-c2nc(CN3C(=O)CN=C(c4ccccc4)c4ccccc43)c(C)o2)cc1OC	.	.	.	.	-
COc1ccccc1N1C(=O)NC(=O)/C(=C/c2ccc([N+](=O)[O-])s2)C1=O	?	-	-	-	32µM
Cc1cc(C=C(C#N)C#N)ccc1N1CCCC1	-	100µM	-	?	?
CCN(CC)c1ccc(N=Cc2c(O)n(-c3ccccc3C)c(=O)[nH]c2=O)cc1	-	89.1µM	-	100µM	?
CCN1/C(=C\C=C\C2=[N+](CC)c3ccccc3C2(C)C)C(C)(C)c2ccccc21	-	50µM	-	79µM	14µM
Cn1cccc1/C=C1\C(=O)NC(=O)N(Cc2ccccc2Cl)C1=O	79µM	-	-	-	-
